The list is not random: actives were taken first. Their share in the collection is about 2.2%.
LGR2 antag: inhibitors of bursicon-induced Drosophila LGR2 receptor cAMP signaling | inhibition, % at 9.99 µM | HEK293 LGR2, CRE-luciferase, bursicon-stimulated, 4 h | AID 720647 | actives 0.35% (n = 380,000);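 active means drop in luminescence signal, shown as inhibition above about 50% in the replicate tests, limit read from the data, passing the limit was not always enough; inconclusive means probably only some replicates passing the limit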;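 further: agonist challenge used bursicon conditioned medium at about half maximal strength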
HSP90 inh: inhibitors of HSP90 luciferase refolding in rabbit reticulocyte lysate; luciferase refolding luminescence, 3 h; inhibition, % at 5.6 µM; actives 0.91% (n = 290,000);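 active means inhibition above the screen-wide mean plus 3 SD, computed separately per campaign, cut at about 16% in these data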;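 further: 0% = DMSO wells and 100% = 60 µM geldanamycin wells; inhibitors lower the luminescence because luciferase stays unfolded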
TWEAK Fn14 block: blocks TWEAK-Fn14 interaction in a reporter cell assay | TWEAK-stimulated Fn14 reporter cells, luciferase luminescence, 8 h | inhibition, % at 10 µM | actives 2% (n = 360,000); in the data active means inhibition above about 50%
TROY signal inh: TROY signaling inhibition. Q293 LMP1-TROYcd NF-kB luciferase reporter, 4 h. inhibition, % at 10 µM. actives 0.98% (n = 360,000);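 active means compounds whose plate-normalised and pattern-corrected inhibition of the luciferase reporter signal at the single screening dose is 50% or more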
* = called active by the depositor.

O=[N+]([O-])c1ccc(NC(=S)NCc2ccc(F)cc2)cc1 was read as LGR2 antag 8, HSP90 inh -3, TWEAK Fn14 block 36 and TROY signal inh 56*.
For COc1ccc(NC(=O)c2c(Nc3ccccc3)sc(C(=O)c3ccc(F)cc3)c2N)cc1 the results were HSP90 inh 5, TWEAK Fn14 block 52* and TROY signal inh 16.
For C[C@@H]1CN([C@@H](C)CO)C(=O)Cc2cc(NC(=O)Nc3ccc(F)cc3)ccc2O[C@H]1CN(C)CC1CCCCC1 the results were LGR2 antag -7.
For CC(=O)NCCn1c(C)cc2ccccc21 the results were LGR2 antag 0, TWEAK Fn14 block 7 and TROY signal inh 8.
`COC(=O)c1c(C)oc2ccc(N(C(=O)c3ccncc3)S(=O)(=O)c3ccccc3)cc12` gave HSP90 inh 3, TWEAK Fn14 block 29 and TROY signal inh 49.
`O=C([C@@H]1[C@@H](CO)[C@@H]2Cn3c(cccc3=O)[C@H]1N2CC1CCCC1)N1CCc2ccccc2C1` gave LGR2 antag -12.
C[C@H](O)[C@@H]1CN2CCc3c([nH]c4ccccc34)[C@@H]2C[C@@H]1N(C)C(=O)Nc1cccc2ccccc12 was read as LGR2 antag 8, TWEAK Fn14 block 34 and TROY signal inh 28.
CCCc1cc(C(=O)Nc2sc3c(c2C#N)CCC3)no1 was read as LGR2 antag -23, HSP90 inh -1, TWEAK Fn14 block 100* and TROY signal inh -28.
Screening Cc1ccc(C)c(N(CC(=O)Nc2cc(Cl)ccc2Oc2ccccc2)S(C)(=O)=O)c1 returned HSP90 inh 4, TWEAK Fn14 block 27 and TROY signal inh -7.
Screening O=C(Nc1ccccc1C(=O)Nc1nnc(C(F)(F)F)s1)c1ccccc1 returned LGR2 antag 47, HSP90 inh 3, TWEAK Fn14 block 87* and TROY signal inh 59*.
`O=C1c2cccc(OCC(=O)N3CCCc4ccccc43)c2CCN1Cc1ccc(Br)cc1` gave LGR2 antag -1, HSP90 inh 6, TWEAK Fn14 block 79* and TROY signal inh 36.
CCOC(=O)/C=C/S(=O)(=O)c1ccc(NC(C)=O)cc1 was read as HSP90 inh 2, TWEAK Fn14 block 3 and TROY signal inh 34.
Screening O=[N+]([O-])c1ccc(/C=N\NS(=O)(=O)c2ccc(F)cc2)o1 returned LGR2 antag -5, HSP90 inh -2, TWEAK Fn14 block 84* and TROY signal inh 19.
Screening O=C(Nc1ccc(Cl)cn1)Nc1ccc(Cl)cn1 returned LGR2 antag -19, HSP90 inh 0, TWEAK Fn14 block -26 and TROY signal inh -44.
`Cc1ccc(-c2nc3ccccc3s2)cc1S(=O)(=O)N1CCCC1` gave LGR2 antag -40, HSP90 inh 2, TWEAK Fn14 block 3 and TROY signal inh -2.
`O=C(N[C@@H]1CC[C@@H](CCNC(=O)C2CCCCC2)O[C@H]1CO)c1ccncc1` gave LGR2 antag 15.
Cc1[nH]n(-c2nc(-c3ccc(Cl)cc3)cs2)c(=O)c1N=Nc1ccc(O)cc1 was read as LGR2 antag 2, HSP90 inh 5, TWEAK Fn14 block 88* and TROY signal inh 41.
Screening CC(=O)CSc1nc(N)c(C#N)c(-c2cccs2)c1C#N returned HSP90 inh -1, TWEAK Fn14 block 52* and TROY signal inh 12.
`COc1ccc(C(C#N)=C2C=C(Cl)C(=NO)C=C2Cl)cc1` gave LGR2 antag -4, TWEAK Fn14 block 75* and TROY signal inh 42.
Screening CO[C@H]1CN(C)C(=O)c2cc(NC(C)=O)ccc2OC[C@H](C)N(Cc2ccccn2)C[C@H]1C returned LGR2 antag 19.
For Cc1[nH]c2ccccc2c1C(=O)CCl the results were LGR2 antag 10, HSP90 inh -1, TWEAK Fn14 block 58* and TROY signal inh -1.
Screening CC1CN(C(=O)CCC(=O)NCc2ccccc2)c2cc(Cl)ccc2O1 (stereo not given) returned LGR2 antag -12, HSP90 inh 67*, TWEAK Fn14 block 20 and TROY signal inh -3.
Screening Cc1ccc([N+](=O)[O-])cc1S(=O)(=O)N(C(=O)c1ccncc1)c1ccc2oc3c(c2c1)CCCC3 returned LGR2 antag 13, HSP90 inh -4, TWEAK Fn14 block -2 and TROY signal inh 22.
For COc1ccc(-c2cnc3c(NC=O)cc(-c4ccccc4OC)cn23)cc1OC the results were LGR2 antag -26, TWEAK Fn14 block 53* and TROY signal inh 26.
CCN1c2cccc3cccc(c23)S1(=O)=O was read as LGR2 antag 20, HSP90 inh 8, TWEAK Fn14 block -13 and TROY signal inh -11.

Screens deposited in PubChem by several laboratories.
